# PubChem BioAssay (NCATS)
# Inconclusive results are not listed. Values without a mark were called inactive. Calls of active or inactive are those of the source. Unless noted, calls come from the whole dose curve.
# Tested on: not listed separately
# Assay: qHTS for Inhibitors of the Functional Ribonucleoprotein Complex (vRNP) of Lymphocytic Choriomeningitis Arenaviruses (LCMV): Viability assay - alamar blue signal for LCMV Primary Screen (AID 1347085; calls by dose curve; tested in HEK293 reporter line; note: nearly all actives have a fitted effect of over 80% in size)
# Details: alamar blue viability counter-screen, LCMV vRNP screen cells; series mostly up to 57.5 µM; activity change, negative = lower viability: at the top concentration
# % is set by controls: 0 for no effect and ±100 for the full control effect; potency is the fitted concentration of half-maximal effect.
Compound,"activity change, negative = lower viability",Potency
N=C1SC(=Cc2ccc(-c3ccc4c(c3)C(=O)NC4=O)o2)C(=O)N1c1ccc(Br)cc1,21.9%,–
COc1c2c(nc3ccccc13)OC(C(C)(O)COC(C)=O)C2 (stereo not given),-0.391%,–
CC(=NNC(=S)N1CCC1)c1ccccn1,–,0.0385 µM (active)
C=C1CC/C=C(\C)CC[C@@H]2[C@@H]1CC2(C)C,4.91% [at 115 µM],–
CC(C)C[C@H](NC(=O)c1cc2ccccc2s1)C(=O)N1CCN(C(=O)[C@H](CO)NS(=O)(=O)c2ccc(Cl)cc2Cl)CC1,-20.5%,–
C=C(C)C(O)Cc1c(OC)ccc(C(=O)/C=C/c2ccc(O)cc2)c1O (stereo not given),-1.61%,–
COc1cc2c(c(OC)c1OC)-c1c(cc(OC)c(OC)c1OC)C[C@](C)(O)[C@@H](C)C2,-0.0307%,–
O=C1c2ccccc2C(=O)c2c(O)c(O)cc(O)c21,3.43% [at 115 µM],–
O=C(O)CCC/C=C\C/C=C\C=C\[C@@H](O)C/C=C\CCCCCO,9.51% [at 0.757 µM],–
CC1=C2C(=O)C3C(CC=C4CC(O)CCC43C)C2CCC12OC1CC(C)CNC1C2C (stereo not given),9.4%,–
CCCCCCCCCCCC(C)=O,20.4% [at 115 µM],–
CC(=O)O[C@H]1C[C@@]2(O)[C@@H](OC(=O)c3ccccc3)C3[C@@](C)([C@@H](O)C[C@H]4OC[C@@]34OC(C)=O)[C@@H](O)[C@H](OC(C)=O)C(=C1C)C2(C)C (stereo not given in full),-12.7%,–
CC[C@@H](C)[C@@H](O)[C@H](C)C(=O)[C@H](C)/C=C(\C)C[C@H](C)[C@@H]1OC(=O)[C@H]1CC,15.3%,–
COc1ccc(C2Sc3ccccc3N(CCN(C)C)C(=O)C2OC(C)=O)cc1 (stereo not given),-11.4%,–
CSCC[C@@H](N)C(=O)O,-7.75%,–
CCCCC/C=C\C[C@@H]1O[C@H]1C(O)/C=C\C/C=C\CCCC(=O)O (stereo not given in full),11% [at 0.757 µM],–
CC1=CC(=O)/C(=C(/C)O)C(=O)O1,4.09% [at 115 µM],–
CON(C)C(=O)N1N=C(c2cc(F)ccc2F)S[C@]1(CCCN)c1ccccc1,-92%,–
CCCCCCCOC(C)=O,7.88% [at 115 µM],–
C[C@]1(CC/C(=C/CO)CO)[C@H](CO)CC[C@@]23COC(=O)C2=CCC[C@@H]31,10.4%,–
CCCCCC1C(=O)CCC1CC(=O)OC (stereo not given),-2.26%,–
C=CC(C)=CCC=C(C)C,5.44% [at 115 µM],–
c1coc(Cn2cccc2)c1,15.6% [at 115 µM],–
CC(C)(O)c1ccc2c(c1)CCC1C(C)(C(=O)O)CCCC21C (stereo not given),-16.7%,–
CC(=O)O[C@H]1CC[C@@]2(C)[C@H](C1)C(=O)C[C@H]1[C@@H]3CC[C@@H]4[C@@H](CN5C[C@@H](C)CC[C@H]5[C@@]4(C)O)[C@@H]3C[C@@H]12,16.9%,–

# Target: Nucleoprotein (Lymphocytic choriomeningitis virus (strain Armstrong)) (UniProt P09992)
# Sequence (P09992 whole entry, looked up): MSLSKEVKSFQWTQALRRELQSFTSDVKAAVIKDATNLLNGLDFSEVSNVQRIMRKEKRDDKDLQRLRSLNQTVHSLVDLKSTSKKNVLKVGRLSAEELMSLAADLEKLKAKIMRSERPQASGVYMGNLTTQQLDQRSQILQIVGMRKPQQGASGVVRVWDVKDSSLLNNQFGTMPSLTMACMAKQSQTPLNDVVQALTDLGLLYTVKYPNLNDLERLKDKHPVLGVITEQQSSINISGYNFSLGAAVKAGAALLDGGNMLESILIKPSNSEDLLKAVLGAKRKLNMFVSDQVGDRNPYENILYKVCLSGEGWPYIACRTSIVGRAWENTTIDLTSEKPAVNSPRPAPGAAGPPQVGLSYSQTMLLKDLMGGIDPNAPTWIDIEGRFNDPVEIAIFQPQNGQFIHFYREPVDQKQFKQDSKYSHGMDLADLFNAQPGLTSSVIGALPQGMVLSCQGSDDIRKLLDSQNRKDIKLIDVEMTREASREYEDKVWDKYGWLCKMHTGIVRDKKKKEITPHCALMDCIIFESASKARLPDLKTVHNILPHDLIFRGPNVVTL
# Assay: qHTS for Inhibitors of the Functional Ribonucleoprotein Complex (vRNP) of Lymphocytic Choriomeningitis Arenaviruses (LCMV): LCMV Primary Screen - GLuc reporter signal (AID 1347086); note: nearly all actives have a fitted effect of over 70% in size
# Details: LCMV minigenome vRNP cell assay, Gaussia luciferase reporter; series mostly up to 57.5 µM; activity change, negative = inhibition: at the top concentration
Compound,"activity change, negative = inhibition",Potency
C[C@@H]1CCCCCCCCCCC1=O,-14.3%,–
COc1cc2c(OC(C)=O)c3c(c(-c4ccc5c(c4)OCO5)c2cc1OC)C(=O)OC3,14.9%,–
COC(=O)c1cc(=O)cc(C(=O)OC)o1,19%,–
O=P(O)(O)OC[C@H]1O[C@](O)(COP(=O)(O)O)[C@@H](O)[C@@H]1O,18%,–
CC(=O)OC[C@H]1O[C@@H](Oc2cc(O)cc3oc(-c4ccc(O)cc4)cc(=O)c23)[C@H](O[C@@H]2O[C@@H](C)[C@H](O)[C@@H](O)[C@H]2O)[C@@H](O)[C@@H]1O,-15.9%,–
CC1CC2CCCC(O)=C2C(=O)O1 (stereo not given),10.7%,–
C=C/C(=C/C(=O)C[C@H](C)C[C@@H](C)CC[C@H](O)[C@H](C)C(=O)C[C@@H](O)[C@H](C)[C@@H](C)OC(=O)C[C@@H](O)C1=C(C)C(=O)OC1=O)CC,-83.6% [at 11.5 µM],–
C=C(C)c1cc2c(ccc3ccc(=O)oc32)o1,17.3%,–
C/C(=C\CNc1ncnc2c1ncn2[C@@H]1O[C@H](CO)[C@@H](O)[C@H]1O)CO,-18.2%,–
NC1C(O)OC(CO)[C@@H](O)[C@@H]1O[C@H]1O[C@@H](C(=O)O)C(O)C(O)C1O (stereo not given in full),25.8%,–
CCCC1CCOC(C)S1 (stereo not given),9.94% [at 115 µM],–
O=C(Nc1cc2cc[nH]c2cn1)c1ccccc1,59.6%,–
O=C(O)CC(=O)Nc1ccccc1C(=O)O,18.3%,–
CC(=O)OCC(=O)[C@@]1(O)CC[C@H]2[C@@H]3CCC4=CC(=O)CC[C@]4(C)[C@@H]3C(=O)C[C@@]21C,4.7%,–
O=C1O/C(=C\c2ccc(O)cc2)C(O)=C1c1ccc(O)cc1,33.2%,–
N=C1SC(=Cc2ccc(-c3ccc4c(c3)C(=O)NC4=O)o2)C(=O)N1c1ccc(Br)cc1,31.1%,–
COc1c2c(nc3ccccc13)OC(C(C)(O)COC(C)=O)C2 (stereo not given),0.38%,–
CC(=NNC(=S)N1CCC1)c1ccccn1,–,0.0243 µM (active)
C=C1CC/C=C(\C)CC[C@@H]2[C@@H]1CC2(C)C,21.2% [at 115 µM],–
CC(C)C[C@H](NC(=O)c1cc2ccccc2s1)C(=O)N1CCN(C(=O)[C@H](CO)NS(=O)(=O)c2ccc(Cl)cc2Cl)CC1,2.38%,–

Compound,"activity change, negative = inhibition",Potency
C=C(C)C(O)Cc1c(OC)ccc(C(=O)/C=C/c2ccc(O)cc2)c1O (stereo not given),-15.7%,–
COc1cc2c(c(OC)c1OC)-c1c(cc(OC)c(OC)c1OC)C[C@](C)(O)[C@@H](C)C2,12.6%,–
O=C1c2ccccc2C(=O)c2c(O)c(O)cc(O)c21,-3.2% [at 115 µM],–
O=C(O)CCC/C=C\C/C=C\C=C\[C@@H](O)C/C=C\CCCCCO,12.9% [at 0.757 µM],–
CC1=C2C(=O)C3C(CC=C4CC(O)CCC43C)C2CCC12OC1CC(C)CNC1C2C (stereo not given),-3.23%,–
CCCCCCCCCCCC(C)=O,0.309% [at 115 µM],–
CC(=O)O[C@H]1C[C@@]2(O)[C@@H](OC(=O)c3ccccc3)C3[C@@](C)([C@@H](O)C[C@H]4OC[C@@]34OC(C)=O)[C@@H](O)[C@H](OC(C)=O)C(=C1C)C2(C)C (stereo not given in full),6.13%,–
CC[C@@H](C)[C@@H](O)[C@H](C)C(=O)[C@H](C)/C=C(\C)C[C@H](C)[C@@H]1OC(=O)[C@H]1CC,18.3%,–
COc1ccc(C2Sc3ccccc3N(CCN(C)C)C(=O)C2OC(C)=O)cc1 (stereo not given),-2.3%,–
CSCC[C@@H](N)C(=O)O,-2.59%,–
CCCCC/C=C\C[C@@H]1O[C@H]1C(O)/C=C\C/C=C\CCCC(=O)O (stereo not given in full),17.5% [at 0.757 µM],–
CC1=CC(=O)/C(=C(/C)O)C(=O)O1,-2.34% [at 115 µM],–
CON(C)C(=O)N1N=C(c2cc(F)ccc2F)S[C@]1(CCCN)c1ccccc1,-84.6%,–
CCCCCCCOC(C)=O,19.3% [at 115 µM],–
C[C@]1(CC/C(=C/CO)CO)[C@H](CO)CC[C@@]23COC(=O)C2=CCC[C@@H]31,9.64%,–
CCCCCC1C(=O)CCC1CC(=O)OC (stereo not given),-0.452%,–
C=CC(C)=CCC=C(C)C,0.783% [at 115 µM],–
c1coc(Cn2cccc2)c1,16.3% [at 115 µM],–
CC(C)(O)c1ccc2c(c1)CCC1C(C)(C(=O)O)CCCC21C (stereo not given),-0.305%,–
CC(=O)O[C@H]1CC[C@@]2(C)[C@H](C1)C(=O)C[C@H]1[C@@H]3CC[C@@H]4[C@@H](CN5C[C@@H](C)CC[C@H]5[C@@]4(C)O)[C@@H]3C[C@@H]12,-3.99%,–
